Data from PubChem BioAssay (NCATS).
Results filed as inconclusive are left out. Where a call stands in place of a potency, no number is given. Values without a mark were called inactive. Calls of active or inactive are those of the source. Unless noted, the call rests on the fitted dose curve.

Experiments:
[1] = qHTS for Inhibitors of the Functional Ribonucleoprotein Complex (vRNP) of Lassa (LASV) Arenavirus: LASV Primary Screen - GLuc reporter signal (AID 1347082; calls by dose curve; tested in HEK293 reporter line; further: nearly all actives have a fitted effect of over 60% in size)
[2] = qHTS for Inhibitors of the Functional Ribonucleoprotein Complex (vRNP) of Lassa (LASV) Arenavirus: Viability assay - alamar blue signal for LASV Primary Screen (AID 1347083; calls by dose curve; tested in HEK293 reporter line; further: nearly all actives have a fitted effect of over 80% in size)
[3] = qHTS for Inhibitors of the Functional Ribonucleoprotein Complex (vRNP) of Lymphocytic Choriomeningitis Arenaviruses (LCMV): Viability assay - alamar blue signal for LCMV Primary Screen (AID 1347085; calls by dose curve; tested in HEK293 reporter line; further: nearly all actives have a fitted effect of over 80% in size)
[4] = molecular target: Nucleoprotein (Lymphocytic choriomeningitis virus (strain Armstrong)) (UniProt P09992); assay: qHTS for Inhibitors of the Functional Ribonucleoprotein Complex (vRNP) of Lymphocytic Choriomeningitis Arenaviruses (LCMV): LCMV Primary Screen - GLuc reporter signal (AID 1347086); further: nearly all actives have a fitted effect of over 70% in size
Chain of Nucleoprotein (Lymphocytic choriomeningitis virus (strain Armstrong)) (P09992 whole entry, looked up): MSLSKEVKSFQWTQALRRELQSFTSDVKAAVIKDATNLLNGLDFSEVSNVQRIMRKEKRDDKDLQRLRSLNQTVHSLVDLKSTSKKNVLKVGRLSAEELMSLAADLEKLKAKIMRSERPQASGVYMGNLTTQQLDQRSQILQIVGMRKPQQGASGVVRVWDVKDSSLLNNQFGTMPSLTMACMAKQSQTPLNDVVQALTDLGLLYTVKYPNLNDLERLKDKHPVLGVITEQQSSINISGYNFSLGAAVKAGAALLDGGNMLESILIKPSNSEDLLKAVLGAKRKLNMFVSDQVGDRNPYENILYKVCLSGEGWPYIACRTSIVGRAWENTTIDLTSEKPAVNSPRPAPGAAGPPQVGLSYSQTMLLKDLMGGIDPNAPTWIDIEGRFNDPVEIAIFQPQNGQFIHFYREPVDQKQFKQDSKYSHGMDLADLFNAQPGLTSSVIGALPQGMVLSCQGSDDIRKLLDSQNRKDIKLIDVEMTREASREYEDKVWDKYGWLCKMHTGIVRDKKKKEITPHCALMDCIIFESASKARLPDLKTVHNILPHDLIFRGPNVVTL
Potency means the concentration at half of the fitted maximal effect.

Row | Structure (SMILES) | Potency [1] | Potency [2] | Potency [3] | Potency [4]
1 | COc1ccc(C(=O)/C=C/c2ccc(O)cc2)c(O)c1CC=C(C)C | inactive | inactive | inactive | inactive
2 | C[C@@H]1CC[C@H]2[C@H](C)[C@H]3CC[C@H]4C5[C@@H](O)CC6=CC(=O)CC[C@]6(C)[C@H]5C[C@H]4C3C(=O)N2C1 (stereo not given in full) | inactive | inactive | inactive | inactive
3 | CCC(=O)OCC(=O)[C@@]1(OC(=O)CC)[C@@H](C)C[C@@H]2[C@H]3CCC4=CC(=O)C=C[C@]4(C)[C@@]3(F)[C@@H](O)C[C@@]21C | inactive | inactive | inactive | inactive
4 | CC(=O)Nc1nc(C)c(-c2ccc(Cl)c(S(=O)(=O)NCCO)c2)s1 | 2.43 µM (active) | 1.37 µM (active) | 0.685 µM (active) | 0.544 µM (active)
5 | CC1(C)CC(=O)c2cc(O)ccc2O1 | inactive | inactive | inactive | inactive
6 | NC(=O)c1ncn([C@@H]2O[C@H](CO)[C@@H](O)[C@@H]2O)c1O | inactive | inactive | inactive | inactive
7 | CCCCC(C=O)NC(=O)C(CC(C)C)NC(=O)OCc1ccccc1 (stereo not given) | inactive | inactive | inactive | inactive
8 | [3H]C([3H])([3H])C(O)(CCC[C@@H](C)C1CC[C@H]2/C(=C/C=C3/C[C@@H](O)CCC3=C)CCC[C@]12C)C([3H])([3H])[3H] (stereo not given in full) | inactive | inactive | inactive | inactive
9 | CC(=O)O[C@H]1C[C@@H]2CC[C@@]1(C)C2(C)C | inactive | inactive | inactive | inactive
10 | O=C(O)[C@H](O)[C@@H](O)C(=O)O | inactive | inactive | inactive | inactive
11 | CC1(C)CCC[C@@](C)([C@H]2CC[C@]3(C)[C@@H]2[C@H](O)CC2[C@@]4(C)CC[C@H](O)C(C)(C)[C@@H]4[C@@H](O)C[C@]23C)O1 (stereo not given in full) | inactive | inactive | inactive | inactive
12 | CNc1ncnc2c1ncn2[C@@H]1O[C@H](CO)C(O)[C@H]1O (stereo not given in full) | inactive | inactive | inactive | inactive
13 | COC(=O)c1ccc2c(c1O)C(=O)c1ccccc1C2=O | inactive | inactive | inactive | inactive
14 | CNC(=O)c1ccccc1Sc1ccc2c(C=Cc3ccccn3)n[nH]c2c1 | inactive | 17.2 µM (active) | inactive | inactive
15 | COc1ccc(-c2coc3cc(OC)ccc3c2=O)cc1 | inactive | inactive | inactive | inactive
16 | CC1(C)CCC[C@]2(C)[C@H]3Cc4cc(O)ccc4O[C@]3(C)CC[C@@H]12 | inactive | inactive | inactive | inactive
17 | COc1ccc(-c2coc3cc(O)cc(O)c3c2=O)cc1OC | inactive | inactive | inactive | inactive
18 | CCCCCCCCCCCCC | inactive | inactive | inactive | inactive
19 | O[C@@H]1CCN2Cc3ccccc3N=C12 | inactive | inactive | inactive | inactive
20 | CC12C=CC(=O)C=C1CCC1C2C(=O)CC2(C)C(=O)CCC12 (stereo not given) | inactive | inactive | inactive | inactive

Row | Structure (SMILES) | Potency [1] | Potency [2] | Potency [3] | Potency [4]
21 | CC(C=CC(O)=C1C(=O)CNC1=O)=C[C@@H](C)C1OC2(C)OC(C(=O)C3O[C@@]32C)C1C (stereo not given in full) | inactive | inactive | inactive | inactive
22 | C/C1=C\[C@@H](O)C(C(C)C)C(OC(=O)c2ccc(O)cc2)C/C(C)=C/CC1 (stereo not given in full) | inactive | inactive | inactive | inactive
23 | CC/C=C\CCOC(C)=O | inactive | inactive | inactive | inactive
24 | COC(=O)c1ccc(N2CC3CNC(=O)C2(C(=O)OC)N3C)cc1 (stereo not given) | inactive | inactive | inactive | inactive
25 | CCCCCCCCCO | inactive | inactive | inactive | inactive
26 | COc1c2c(c3c(c1OC)c(=O)c1ccccc1n3C)OCO2 | inactive | inactive | inactive | inactive
27 | COc1c2c(cc(O)c1C(C)=O)OC(C)(C)C=C2 | inactive | inactive | inactive | inactive
28 | C=C(C)C1CCC(C)(O)CC1 (stereo not given) | inactive | inactive | inactive | inactive
29 | CC(Cc1c[nH]c2ccccc12)C(=O)O (stereo not given) | inactive | inactive | inactive | inactive
30 | C[C@@H]1CC(=O)[C@H]2CC(CO)=CCC[C@@H]2[C@@]1(C)CC/C(=C/CO)CO | inactive | inactive | inactive | inactive
31 | CN1CCCC1 | inactive | inactive | inactive | inactive
32 | CC1=C2C(=O)C3C(CC=C4CC(O)CCC43C)C2CCC12OC1CC(C)CNC1C2C (stereo not given) | inactive | inactive | inactive | inactive
33 | COc1c2c(c(OC)c3c1c(=O)c1ccccc1n3C)OCO2 | inactive | inactive | inactive | inactive
34 | CC1=CC2=C(C=O)C(=O)C(C)(O)C(O)C2=CO1 (stereo not given) | inactive | inactive | inactive | inactive
35 | C=C1[C@H]2C[C@H]3[C@H]4N5C[C@]6(C)CCC[C@]47[C@H]([C@H]2O)[C@]3(C[C@]5(O)[C@H]67)[C@@H]1O | inactive | inactive | inactive | inactive
36 | OC/C=C/c1ccccc1 | inactive | inactive | inactive | inactive
37 | COc1cc(/C=C2/C(=O)Nc3ccccc32)cc(OC)c1O | inactive | inactive | inactive | inactive
38 | C=Cc1cc(OC)c2c(c1)c(=O)oc1c2cc(OC)c2c(O)ccc(C3OC(C)C(O)C(C)(O)C3O)c21 (stereo not given) | inactive | inactive | inactive | inactive
39 | C[N+](C)(C)CCOP(=O)([O-])OC[C@H](O)CO | inactive | inactive | inactive | inactive
40 | CC(C)CC(=O)[C@@H](O)Cc1ccc(O)cc1 | inactive | inactive | inactive | inactive

Row | Structure (SMILES) | Potency [1] | Potency [2] | Potency [3] | Potency [4]
41 | CC1=C(O)C(=O)OC1C (stereo not given) | inactive | inactive | inactive | inactive
42 | CCCCN(CCCC)CC(O)c1cc(Cl)cc2c1-c1ccc(Cl)cc1C2=Cc1ccc(Cl)cc1 (stereo not given) | inactive | inactive | inactive | inactive
43 | COC1=CC(=O)[C@@]2([C@@H]1O)[C@@H](Cl)C[C@]13C(OC)=C(OC)C(=O)C[C@]21CCN3C | inactive | inactive | inactive | inactive
44 | COc1cc(-c2cc(=O)c3c(O)cc(O)cc3o2)ccc1O | inactive | inactive | inactive | inactive
45 | COc1cc2c(=O)c(-c3ccc(O)cc3)coc2cc1OC1OC(CO)C(O)C(O)C1O (stereo not given) | inactive | inactive | inactive | inactive
46 | CN1CC[C@@]2([C@@]34CCN(C)C3Nc3ccccc34)c3ccccc3NC12 (stereo not given in full) | inactive | inactive | inactive | inactive
47 | CC(C)CNC(=O)/C=C/C=C/CCCC/C=C/c1ccc2c(c1)OCO2 | inactive | inactive | inactive | inactive
48 | CC(C)(O)Cn1c(NC(=O)c2ccc(-c3cn[nH]c3)s2)nc2cc(CN3CCOCC3)ccc21 | 3.43 µM (active) | 3.43 µM (active) | 4.32 µM (active) | 10.9 µM (active)
49 | CC1(C)C[C@H](O)[C@]2(CO)[C@H](O)C[C@]3(C)C(=CCC4[C@@]5(C)CC[C@H](O)C(C)(C)C5CC[C@]43C)[C@@H]2C1 (stereo not given in full) | inactive | inactive | inactive | inactive
50 | CC(C)=CCCC(C)C=O (stereo not given) | inactive | inactive | inactive | inactive
51 | C/C=C(/C)C(=O)O[C@@H]1c2c(ccc3ccc(=O)oc23)O[C@@H]1C(C)(C)OC(C)=O | inactive | inactive | inactive | inactive
52 | COc1c2n(C)ccc3c-2n(c(=O)c1=O)c1ccccc31 | inactive | inactive | inactive | inactive
53 | CCCCCCC[C@@H](C/C=C/CCC(=O)N(C)C/C(=C/Cl)C/C(=C\C(=O)N1CC(OC)=CC1=O)OC)OC | inactive | inactive | inactive | inactive
54 | CC(=O)O[C@@]1(C)C[C@@H](O)[C@]2(O)C=CO[C@@H](O[C@@H]3O[C@H](CO)[C@@H](O)[C@H](O)[C@H]3O)[C@@H]21 | inactive | inactive | inactive | inactive
55 | CCCCCCCCCOC(C)=O | inactive | inactive | inactive | inactive
56 | OC(c1cc(C(F)(F)F)nc2c(C(F)(F)F)cccc12)C1CCCCN1 (stereo not given) | inactive | inactive | inactive | inactive
57 | CC1C(c2ccccc2)OC(=O)N1C (stereo not given) | inactive | inactive | inactive | inactive
58 | CC(=O)c1ccc(C)cc1 | inactive | inactive | inactive | inactive
59 | COc1c2ccc(OCC/C(C)=C/C(=O)C=C(C)C)cc2nc2occc12 | inactive | inactive | inactive | inactive
60 | C[C@H]1CCC2[C@](C)(CO)[C@@H](O)CC[C@]2(C)[C@@]12CCC(CO)(CCO)O2 (stereo not given in full) | inactive | inactive | inactive | inactive
